The results in this text go back to PubChem BioAssay (Tox21).

Inconclusive results are not listed. Active and inactive are the calls of the source. Unless noted, calls follow the shape of the dose curve; as a rule, active = well fitted curve in the direction sought with a large enough effect in the repeat runs; inconclusive = weak or mixed curves; inactive = no such curve, though single readings can be large; an effect the other way counts as inactive or inconclusive.

A short description of assay [1]: qHTS assay to identify small molecule agonists of the vitamin D receptor (VDR) signaling pathway - cell viability counter screen (AID 743224). Also: nearly all actives have a fitted effect of over 50% in size. Also: potency is read from the fitted curve at half-maximal effect. In a few lines:
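Compounds were pin-transferred onto VDR-bla cells plated 4 h earlier; following 16 h incubation at 37C, cell viability was quantified by CellTiter-Glo luminescence after 30 min at room temperature.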

A short description of assay [2]: qHTS assay to identify small molecule antagonists of the vitamin D receptor (VDR) signaling pathway - cell viability counter screen (AID 743225). Also: nearly all actives have a fitted effect of over 50% in size. Also: potency is read from the fitted curve at half-maximal effect. A digest of the protocol:
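Compounds were pinned onto VDR-bla HEK 293T cells together with 1-alpha,25-dihydroxyvitamin D3 at 3 nM final. After 16 h at 37C and 5% CO2 plus the reporter readout, cell viability was measured by CellTiter-Glo luminescence (30 min, room temperature).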
Background: qHTS replaces the single test concentration by a dilution series.

A short description of assay [3]: qHTS assay to identify small molecule agonists of the NFkB signaling pathway - cell viability counter screen (AID 1159515; calls by dose curve; also: nearly all actives have a fitted effect of over 55% in size; also: potency is read from the fitted curve at half-maximal effect). In a few lines: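 Parallel cytotoxicity counter screen in ME-180 cells carrying an NFkB-response-element beta-lactamase reporter, 2,000 cells/well. Compound exposure lasted 5 hr at 37 C, 5% CO2. Cell viability was quantified by CellTiter-Glo luminescence.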

The nature of assay [4]: qHTS assay to identify small molecule agonists of the endoplasmic reticulum stress response signaling pathway - cell viability counter screen (AID 1159517; calls by dose curve; also: nearly all actives have a fitted effect of over 50% in size; also: potency is read from the fitted curve at half-maximal effect). A digest of the protocol: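 After overnight attachment, ESRE-bla HeLa cells were treated with Tox21 library compounds for 5 hr. CellTiter-Glo luminescence, read 30 min post-addition at room temperature, reported viability.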

Assay [5] in a line: qHTS assay to identify small molecule antagonists of the retinoid-related orphan receptor gamma (ROR-gamma) signaling pathway - cell viability counter screen (AID 1159520). Also: nearly all actives have a fitted effect of over 50% in size. Also: potency is read from the fitted curve at half-maximal effect. In a few lines:
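Cytotoxicity was read from cellular ATP (CellTiter-Glo luminescence) after 16 hr at 37 C with 1 uM doxycycline induction. The inducer was added 2 hr after compound transfer to Tet-on ROR gamma CHO cells.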

Assay [6] in a line: qHTS assay to identify small molecule agonists of the AP-1 signaling pathway - cell viability counter screen (AID 1159525; calls by dose curve; also: nearly all actives have a fitted effect of over 55% in size). A digest of the protocol:
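Intracellular ATP by Cell Titer Glo luminescence (30 min, RT) in the same ME-180 AP-1-bla wells after the 5 h compound exposure at 37 °C. Normalised to tetra n-octyl ammonium bromide and DMSO controls.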

Assay [7] in a line: qHTS assay to identify small molecule agonists of the AP-1 signaling pathway (AID 1159526; calls by dose curve).
Assay [8] in a line: qHTS assay to identify small molecule agonists of the RXR signaling pathway - cell viability counter screen (AID 1159529). Also: nearly all actives have a fitted effect of over 50% in size. Also: potency is read from the fitted curve at half-maximal effect. A digest of the protocol: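 Compounds dissolved in DMSO were pinned onto HEK 293T cells carrying a beta-lactamase reporter under RXR-alpha control and incubated 16 hr. Cytotoxicity was then quantified by CellTiter-Glo luminescence.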
Assay [9] is described as follows: qHTS assay to identify small molecule antagonists of the retinoid acid receptor (RAR) signaling pathway - cell viability counter screen (AID 1159551). Also: nearly all actives have a fitted effect of over 35% in size. Also: potency is read from the fitted curve at half-maximal effect. A digest of the protocol: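 ATP-based viability, C3RL4 cells, 6 h at 37 C with 1 uM final retinol co-added after compound; luminescence read 30 min post CellTiter-Glo, RT.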
A short description of assay [10]: qHTS assay to identify small molecule antagonists of the retinoic acid receptor (RAR) signaling pathway (AID 1159552; also: nearly all actives have a fitted effect of over 50% in size; also: potency is read from the fitted curve at half-maximal effect). A digest of the protocol:
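Test chemicals and DMSO controls were pin-transferred onto C3RL4 cells a day after seeding; retinol (1 uM final) followed at once. Luminescent reporter output was quantified after 6 hr of co-incubation and 30 min with detection reagent.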

Assay [11] in a line: qHTS assay to identify small molecule agonists of the retinoic acid receptor (RAR) signaling pathway (AID 1159553). Also: potency is read from the fitted curve at half-maximal effect. In a few lines: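 Quantitative high-throughput format: the Tox21 10K library was tested on C3RL4 RARE-luciferase cells for 6 hr at 37 C and 5% CO2, with luminescence measured after a 30 min room-temperature reagent step.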
The nature of assay [12]: qHTS assay to identify small molecule antagonists of the estrogen related receptor (ERR) signaling pathway - cell viability counter screen (AID 1224818).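 Also: series mostly up to about 46 µM; viability measured after 17.5 h of compound exposure.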 In a few lines:
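Quantitative high-throughput viability counter screen in ERR cells. Compounds (DMSO) incubated 17.5 h at 37 C; read-out was CellTiter-Fluor fluorescence.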

Assay [13] in a line: qHTS assay to identify small molecule agonists of the estrogen related receptor (ERR) signaling pathway (AID 1224820). A digest of the protocol: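 Luminescence readout (One-Glo, 30 min RT) from NTP-supplied ERR cell line exposed to compounds for 18 h at 37 C. Cells seeded 2,000 per well and pre-incubated 6 h before pin-tool compound transfer.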
The test system of assay [14] is estrogen-related receptor alpha (ERRalpha) with PGC-1alpha coactivator, human. Kind of assay: qHTS assay to identify small molecule antagonists of the estrogen related receptor signaling pathway with the pleiotropic PPARgamma coactivator (PGC) (AID 1224821; calls by dose curve). A digest of the protocol:
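PGC/ERR reporter cells; 6 h pre-incubation 37 C/5% CO2; pin-tool compound in DMSO, 18 h 37 C; One-Glo added, 30 min RT; luminescence read. qHTS antagonist mode.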

Assay [15] can be described thus: qHTS assay to identify small molecule antagonists of the estrogen related receptor signaling pathway with the pleiotropic PPARgamma coactivator (PGC) cell viability counter screen (AID 1224822; also: series mostly up to about 46 µM). A digest of the protocol: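 Cytotoxicity in the PGC/ERR cell line is assessed with CellTiter-Fluor, read as fluorescence intensity 30 min after reagent addition, following 17.5 h compound treatment at 37 C.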

A short description of assay [16]: qHTS assay to identify small molecule agonists of the estrogen related receptor signaling pathway with the pleiotropic PPARgamma coactivator (PGC) (AID 1224823). In a few lines: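 Luminescence readout (One-Glo, 30 min RT) from PGC/ERR cell line treated 18 h at 37 C with pin-tool-delivered DMSO compound solutions; cells plated 6 h before dosing. Quantitative HTS format.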

Assay [17] addresses Retinoic acid receptor RXR-alpha (Homo sapiens) (UniProt P19793). Kind of assay: qHTS assay to identify small molecule agonists of the RXR signaling pathway (AID 1159527; calls by dose curve; also: nearly all actives have a fitted effect of over 35% in size). In a few lines: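 Using 9-cis retinoic acid as the reference agonist, chemicals were tested in HEK 293T cells […] for 16 hr; substrate loading lasted 2 hr at room temperature.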

Assay [18] has as its target Nuclear receptor ROR-gamma (Homo sapiens) (UniProt P51449). Kind of assay: qHTS assay to identify small molecule antagonists of the retinoid-related orphan receptor gamma (ROR-gamma) signaling pathway (AID 1159521; also: nearly all actives have a fitted effect of over 50% in size; also: potency is read from the fitted curve at half-maximal effect). In a few lines:
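Test compounds were applied to Tet-on RORγ CHO cells 2 h ahead of doxycycline hyclate (1 uM final). Luciferase reporter activity was quantified by luminescence after 16 h at 37 C and 5% CO2.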

The nature of assay [19]: qHTS assay to identify small molecule antagonists of the estrogen related receptor (ERR) signaling pathway (AID 1224819). In a few lines: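 ERR reporter cell line (NTP) plated at 2,000 cells/well, settled 6 h at 37C/5% CO2, then exposed to LOPAC compounds for 18 h at 37C. One-Glo luciferase luminescence read after 30 min at room temperature.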

Retinoic acid receptor RXR-alpha (Homo sapiens), sequence (P19793 whole entry, looked up): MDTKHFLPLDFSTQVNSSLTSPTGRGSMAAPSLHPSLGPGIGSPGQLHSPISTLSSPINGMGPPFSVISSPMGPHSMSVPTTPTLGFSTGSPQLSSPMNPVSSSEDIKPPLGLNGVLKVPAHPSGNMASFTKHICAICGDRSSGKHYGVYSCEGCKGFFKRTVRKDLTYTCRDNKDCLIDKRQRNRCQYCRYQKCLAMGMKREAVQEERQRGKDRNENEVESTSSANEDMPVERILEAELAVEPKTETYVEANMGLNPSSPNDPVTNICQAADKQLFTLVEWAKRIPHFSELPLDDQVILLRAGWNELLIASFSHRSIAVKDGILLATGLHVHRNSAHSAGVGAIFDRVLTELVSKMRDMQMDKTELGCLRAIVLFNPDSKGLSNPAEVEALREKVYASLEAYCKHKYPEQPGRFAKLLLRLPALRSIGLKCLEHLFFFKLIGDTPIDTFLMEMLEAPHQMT

With `CN(C)[C@@H]1C(=O)C(C(N)=O)=C(O)[C@@]2(O)C(=O)C3=C(O)c4c(O)ccc(Cl)c4[C@@H](O)[C@H]3C[C@@H]12`, the Potency entry in assay [1], in assay [2], in [3], in [4], in assay [5] and in assay [6] was “inactive” each time. The Potency entry in assay [7], in [8], in assay [9], in assay [10], in assay [11] and in [12] was “inactive” in each case. Also, the Potency entry in [14] and in assay [15] was “inactive” in each case. The outcome in assay [13] and in assay [16] was inactive.

For the molecule `NC(=O)NS(=O)(=O)c1ccc(N)cc1`, the Potency result in [2], in assay [3], in [4], in assay [5], in [6] and in [7] was “inactive” each time. Besides, the Potency entry in assay [17], in assay [8], in [9], in assay [10] and in [11] was “inactive” in each case.

For the molecule `Cc1oc(-c2ccccc2)nc1CCC(=O)c1ccc(CC2SC(=O)NC2=O)cc1` (configuration not stated), the Potency result in assay [1], in [3], in assay [4], in assay [5], in [6] and in assay [7] was “inactive” each time. For the same molecule, the Potency result in [8], in assay [9], in [10] and in assay [11] was “inactive” each time.

As to `CCOC(=O)/C=C(C)/C=C/C=C(C)/C=C/c1c(C)cc(OC)c(C)c1C`, the Potency result in assay [1], in [2], in assay [3], in assay [4], in assay [5] and in assay [6] was “inactive” each time. The Potency result in assay [7], in assay [8], in [9] and in assay [10] was “inactive” each time. The Potency in [11] is 0.531 µM (active).

Turning to `CCCCc1oc2ccc(NS(C)(=O)=O)cc2c1C(=O)c1ccc(OCCCN(CCCC)CCCC)cc1`, the Potency in assay [1] is 26.6 µM (active); in assay [2], 23.9 µM (active); in [3], 26.8 µM (active); in assay [4], 21.3 µM (active); in assay [5] it was 26.6 µM (active); in assay [18], 23.7 µM (active). The results for the Potency in assay [8], in [9] and in assay [10] were 9.52 µM (active), 26.6 µM (active) and 16.8 µM (active), respectively.

As to `CC1=NC(C)OC1C` (configuration not stated), the Potency entry in [1], in assay [2], in assay [3], in assay [4], in [5] and in [18] was “inactive” throughout. The Potency result in assay [17], in [8], in assay [9], in [10] and in assay [11] was “inactive” in each case.

Take `O=C(Oc1ccccc1)c1ccccc1C(=O)Oc1ccccc1`: the Potency result in assay [1], in assay [2], in assay [3], in assay [4], in [5] and in assay [6] was “inactive” each time. The Potency entry in assay [7], in assay [8], in assay [9] and in assay [11] was “inactive” in each case.

Regarding `CC(=O)S[C@@H]1CC2=CC(=O)CC[C@]2(C)[C@H]2CC[C@@]3(C)[C@@H](CC[C@@]34CCC(=O)O4)[C@H]12`, the Potency result in assay [1], in assay [3], in assay [4], in assay [5], in assay [6] and in assay [7] was “inactive” in each case. The Potency result in assay [9] is “inactive”.

`O=c1[nH]cnc2nc[nH]c12`: the Potency result in assay [2], in [3], in assay [4], in assay [5], in [18] and in [7] was “inactive” in each case. Moreover, the Potency result in assay [17], in assay [8], in [9], in assay [10] and in [11] was “inactive” each time.

Regarding `Cc1cc(O)c2ccccc2c1O`, the Potency is 7.5 µM (active) in assay [1]; 13.4 µM (active) in [2]; 13.4 µM (active) in assay [3]; 16.9 µM (active) in assay [4]; 7.5 µM (active) in assay [5]; 11.9 µM (active) in assay [18]. Also, the Potency is 15.1 µM (active) in assay [8], 13.3 µM (active) in assay [9] and 16.8 µM (active) in [10].

For the molecule `CCOc1ccc2nc3cc(N)ccc3c(N)c2c1`, the Potency entry in assay [1], in assay [2], in [3], in [4], in assay [5] and in assay [18] was “inactive” in each case. For the same molecule, the Potency entry in [6], in [9] and in assay [11] was “inactive” throughout.

With `COCCCC/C(=N\OCCN)c1ccc(C(F)(F)F)cc1`, the Potency entry in assay [1], in assay [2], in assay [3], in assay [4], in assay [5] and in assay [18] was “inactive” each time. Also, the Potency entry in [6], in assay [9], in [11], in assay [12], in [19] and in assay [14] was “inactive” each time. Besides, in assay [15], the Potency result is “inactive”. Further, the Potency in [10] was 23.7 µM (active). Further, the call in assay [13] and in [16] was inactive.

Consider `Oc1cccc2cc3cccc(O)c3c(O)c12`, for which the Potency result in [1], in [2], in assay [3], in assay [4], in assay [5] and in [18] was “inactive” throughout. Besides, the Potency result in assay [8] is “inactive”.

Take `COc1ccc(C(=O)/C(Br)=C\C(=O)O)cc1`: the Potency result in assay [1], in assay [3], in assay [4], in [18], in assay [8] and in assay [9] was “inactive” throughout. For the same molecule, the Potency entry in [10] is “inactive”. The Potency in assay [5] is 48.6 µM (active); in assay [11], 27.3 µM (active).

As for `CCCCCCCC/C=C/CCCCCCCC1=NCCN1CCO`, the Potency was 34.7 µM (active) in assay [1]; 34.7 µM (active) in assay [2]; 49 µM (active) in assay [3]; 43.6 µM (active) in assay [4]; 68.6 µM (active) in [5]; 61.1 µM (active) in [18]. For the same molecule, the Potency in assay [8] was 49 µM (active); in [9], 68.6 µM (active); in assay [10] it was 61.1 µM (active).

`CC(=O)SC[C@@H](Cc1ccccc1)C(=O)NCC(=O)OCc1ccccc1`: the Potency result in [1], in assay [2], in assay [3], in [4], in assay [5] and in [6] was “inactive” each time. The Potency entry in [7], in assay [17], in [8], in assay [9], in [10] and in [11] was “inactive” throughout.

For `Cc1cccc(S(=O)(=O)O)c1C`, the Potency entry in assay [1], in assay [2], in assay [3], in [4], in [5] and in assay [6] was “inactive” throughout. The Potency entry in [7], in [8], in [9] and in assay [11] was “inactive” each time.
